# ± gives the standard deviation of the averaged measurements.
# Tests used:
# Test in all cases: promoter activity interaction Z-score (Lux/OD deviation from empty-vector control); higher = stronger promoter induction by the compound
# [1] = test system: E. coli BW25113 acrABp lux reporter
# Outline: (§1)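 E. coli BW25113 luxCDABE reporter strains grew at 37°C in 40 µl LB Lennox in 384-well plates, with OD600 and luminescence read every 30 min for 12 h. After integration over 0–8 h for wild type or 1–9 h for deletion strains, wells under 10% of the median growth value were removed. Each score is the Z-transformed residual of growth-normalised luminescence fitted against a control.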
# [2] = test system: E. coli BW25113 micFp lux reporter
# Outline: as §1
# [3] = test system: E. coli BW25113 ompFp lux reporter
# Outline: as §1
# [4] = test system: E. coli BW25113 robp lux reporter; details: 0.25 µg/ml; genetic background: wild type
# Outline: as §1
# [5] = 0.25 µg/ml, genetic background: wild type
# [6] = 0.25 µg/ml, genetic background: ΔmarA
# [7] = 0.25 µg/ml, genetic background: Δrob
# [8] = 0.25 µg/ml, genetic background: ΔsoxS
# [9] = 0.5 µg/ml, genetic background: wild type
# [10] = 0.5 µg/ml, genetic background: ΔmarA
# [11] = 0.5 µg/ml, genetic background: Δrob
# [12] = 0.5 µg/ml, genetic background: ΔsoxS
# [13] = 1 µg/ml, genetic background: wild type
# [14] = 1 µg/ml, genetic background: ΔmarA
# [15] = 1 µg/ml, genetic background: Δrob
# [16] = 1 µg/ml, genetic background: ΔsoxS
# [17] = 2 µg/ml, genetic background: wild type
# [18] = 2 µg/ml, genetic background: ΔmarA
# [19] = 2 µg/ml, genetic background: Δrob
compound,measurement,setting,value
CC1(C)S[C@@H]2[C@H](NC(=O)[C@H](N)c3ccc(O)cc3)C(=O)N2[C@H]1C(=O)O [Amoxicillin],promoter activity interaction Z-score,[1]; [5],-0.14 ± 0.051
same,promoter activity interaction Z-score,[1]; [6],-0.253 ± 0.59
same,promoter activity interaction Z-score,[1]; [7],-0.295 ± 0.22
same,promoter activity interaction Z-score,[1]; [8],-0.0223 ± 0.27
same,promoter activity interaction Z-score,[1]; [9],0.0232 ± 0.18
same,promoter activity interaction Z-score,[1]; [10],0.274 ± 0.094
same,promoter activity interaction Z-score,[1]; [11],-0.216 ± 0.0076
same,promoter activity interaction Z-score,[1]; [12],-0.454 ± 0.18
same,promoter activity interaction Z-score,[1]; [13],0.074 ± 0.092
same,promoter activity interaction Z-score,[1]; [14],-0.334 ± 1.8
same,promoter activity interaction Z-score,[1]; [15],-0.382 ± 0.033
same,promoter activity interaction Z-score,[1]; [16],-0.0766 ± 0.0011
same,promoter activity interaction Z-score,[1]; [17],2.15
same,promoter activity interaction Z-score,[1]; [18],0.388
same,promoter activity interaction Z-score,[1]; [19],0.134
same,promoter activity interaction Z-score,[2]; [5],0.256 ± 0.44
same,promoter activity interaction Z-score,[2]; [6],-0.0861 ± 0.065
same,promoter activity interaction Z-score,[2]; [7],0.0252 ± 0.083
same,promoter activity interaction Z-score,[2]; [8],-0.211 ± 0.11
same,promoter activity interaction Z-score,[2]; [9],0.278 ± 0.29
same,promoter activity interaction Z-score,[2]; [10],-0.0538 ± 0.13
same,promoter activity interaction Z-score,[2]; [11],0.0683 ± 0.17
same,promoter activity interaction Z-score,[2]; [12],-0.261 ± 0.46
same,promoter activity interaction Z-score,[2]; [13],0.0789 ± 0.095
same,promoter activity interaction Z-score,[2]; [14],-0.0503 ± 0.00046
same,promoter activity interaction Z-score,[2]; [15],0.0923 ± 0.071
same,promoter activity interaction Z-score,[2]; [16],-0.05 ± 0.078
same,promoter activity interaction Z-score,[2]; [17],1.75 ± 2.8
same,promoter activity interaction Z-score,[2]; [18],-0.285 ± 0.003
same,promoter activity interaction Z-score,[2]; [19],-0.0252 ± 0.1
same,promoter activity interaction Z-score,"[2]; 2 µg/ml, genetic background: ΔsoxS",-0.185 ± 0.25
same,promoter activity interaction Z-score,[3]; [5],0.146 ± 0.14
same,promoter activity interaction Z-score,[3]; [6],-0.696 ± 0.38
same,promoter activity interaction Z-score,[3]; [7],-0.183 ± 0.067
same,promoter activity interaction Z-score,[3]; [8],-0.811 ± 0.064
same,promoter activity interaction Z-score,[3]; [9],0.133 ± 0.13
same,promoter activity interaction Z-score,[3]; [10],-0.265 ± 0.34
same,promoter activity interaction Z-score,[3]; [11],-0.637 ± 0.024
same,promoter activity interaction Z-score,[3]; [12],-0.837 ± 0.48
same,promoter activity interaction Z-score,[3]; [13],-0.523 ± 0.21
same,promoter activity interaction Z-score,[3]; [14],-0.753 ± 0.13
same,promoter activity interaction Z-score,[3]; [15],-0.725 ± 0.24
same,promoter activity interaction Z-score,[3]; [16],-0.869 ± 0.041
same,promoter activity interaction Z-score,[3]; [18],-1.92
same,promoter activity interaction Z-score,[4],0.459 ± 0.29

# Source: the supplement of paper PMC12282887
